From PubChem BioAssay AID1851 (National Center for Advancing Translational Sciences (NCATS), 2009)
Several values for one entry are separate records, joined by “and”; a condition that tells them apart may be missing. Equal values may be shown once. The campaign covered roughly 16,000 compounds. About 5,100 (32%) were called active. Inconclusive results (about 25%) are left out. Calls follow the shape of the dose curve; as a rule, active = well fitted curve in the direction sought with a large enough effect; inconclusive = small, poorly fitted or top-dose-only effect, or effect the other way; inactive = no such curve, though single readings can be large or run the other way. The list shows a part of the results.

What follows are compounds tested against Cytochrome P450 3A4 (Homo sapiens) (UniProt P08684) (assay: Cytochrome panel assay with activity outcomes). Settings: recombinant CYP, pro-luciferin dealkylation, luminescence, p450-cyp3a4; series mostly up to 57.1 µM; activity, negative = inhibition: at the top concentration.
% is scaled to controls: 0 for no effect and ±100 for the full control effect.

Cytochrome P450 3A4 (Homo sapiens), sequence (P08684 whole entry, looked up): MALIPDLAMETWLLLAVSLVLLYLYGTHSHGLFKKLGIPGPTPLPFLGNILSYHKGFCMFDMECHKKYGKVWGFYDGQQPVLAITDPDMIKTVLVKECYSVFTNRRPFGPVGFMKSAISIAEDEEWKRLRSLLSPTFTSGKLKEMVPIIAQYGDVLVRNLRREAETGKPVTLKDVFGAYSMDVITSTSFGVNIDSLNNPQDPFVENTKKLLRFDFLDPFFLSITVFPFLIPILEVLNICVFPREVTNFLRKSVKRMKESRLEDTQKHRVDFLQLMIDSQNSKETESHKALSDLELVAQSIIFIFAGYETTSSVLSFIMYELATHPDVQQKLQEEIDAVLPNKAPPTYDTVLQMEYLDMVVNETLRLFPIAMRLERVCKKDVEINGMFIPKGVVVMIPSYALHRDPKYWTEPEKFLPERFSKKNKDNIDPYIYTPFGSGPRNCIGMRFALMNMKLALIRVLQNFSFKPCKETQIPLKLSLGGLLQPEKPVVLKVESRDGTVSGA

SMILES	activity, negative = inhibition	AC50
COc1ccc(NC(=O)N2CCCC3(CCNCC3)C2)cc1	–	25.1 µM (active)
CCOCC(=O)Nc1cc(C(=O)Nc2ccccc2)ccc1Cl	-4.26% [at 2.29 µM] (inactive)	–
C/C(CCN1CCCCc2nc(C)c(C)cc21)=N\O[C@@H](C)c1cn([C@H](CO)Cc2ccccc2)nn1	–	3.98 µM (active) and 5.01 µM (active)
Cc1ccccc1CS(=O)(=O)Cc1ccc(C(=O)NCc2cccnc2)o1	–	0.891 µM (active)
COc1cccc(-c2cc(NCCc3c[nH]c4ccc(OC)cc34)ncn2)c1	–	7.94 µM (active)
Cc1c(NC(=O)CN2C(=O)C3C4C=CC(C4)C3C2=O)c(=O)n(-c2ccccc2)n1C (centres undefined)	–	22.4 µM (active)
O=C(c1ccco1)N1CCC2(CC1)CCN(c1ccccc1)CC2	27.4% (inactive)	–
CC[N+](CC)(CC)CCOc1cccc(OCC[N+](CC)(CC)CC)c1OCC[N+](CC)(CC)CC	5.02% (inactive)	–
CCC(=O)Nc1nnc(C(C)(C)C)s1	–	inactive
COc1ccc(-c2ccc3c(n2)CCCN3C[C@H](O)CN2CCCc3nc(C)c(C)cc32)cc1	-46.4% [at 11.4 µM] (inactive)	–
COC(=O)C/C=C\[C@@H](C)[C@@H](/C=N\OC[C@@H]1O[C@H](c2ccccc2)C=C[C@@H]1Oc1ccc(OC)cc1)OC	–	3.16 µM (active)
COCCN(C(=O)C(C)C)c1nnc(-c2ccc(C)cc2)s1	12.8% (inactive)	–
COC(=O)C/C=C\[C@@H](C)[C@@H]1C=C[C@H](OC(C)=O)[C@H](COC(C)=O)O1	-23.4% [at 11.4 µM] (inactive)	–
COc1ccc(Nc2ncc3c(n2)CC(c2ccc(C)cc2)CC3=O)cc1 (centres undefined)	–	8.91 µM (active)
CCS(=O)(=O)N1CCC(C(=O)NCC2CCCO2)CC1 (centres undefined)	1.97% (inactive)	–
CCOC(=O)C1CCN(C(=O)C2CCN(c3nc4ccc(OC)cc4s3)CC2)CC1	18.5% (inactive)	–
CCC(C)NS(=O)(=O)c1ccc(NC(=O)CCC2CCCCC2)cc1 (centres undefined)	14.9% [at 2.29 µM] (inactive)	–
c1ccc(-c2nnn(CCN3CCCCC3)n2)cc1	-9.98% [at 11.4 µM] (inactive)	–
O=C(CC1(O)CCCCC1)OC1CCCC1	-11.8% [at 11.4 µM] (inactive)	–
O=C(CCCCC(=O)Nc1c(I)cc(I)c(C(=O)O)c1I)Nc1c(I)cc(I)c(C(=O)O)c1I	-16% [at 25.6 µM] (inactive)	–

SMILES	activity, negative = inhibition	AC50
O=C(CC1C(=O)N(c2ccc(Cl)cc2)C(=S)N1CCc1ccncc1)Nc1ccc(F)cc1 (centres undefined)	–	1.26 µM (active)
COc1ccc(CCC(C)Nc2cccc(F)c2)cc1 (centres undefined)	18.9% (inactive)	–
COc1cccc(-c2ccc3ncnc(NCCNC(C)=O)c3c2)c1	–	15.8 µM (active)
O=C(O)[C@H]1C[C@H](C(=O)O)N1	-4.9% (inactive)	–
O=C(NCc1ccc2c(c1)OCO2)C1CC(=O)N(C2CCCC2)C1 (centres undefined)	–	4.47 µM (active)
C[C@H]1O[C@@H](CC(=O)O)Cc2c1c(O)c1c(O)cc(-c3cc(=O)c4c(=O)c5c(c(=O)c=4c3=O)C[C@H](CC(=O)O)O[C@@H]5C)c(O)c1c2O	-6.62% [at 11.4 µM] (inactive)	–
Cc1cn2c(-c3ccncc3)nnc2s1	-17.7% (inactive)	–
CC1Cc2ccccc2N1C(=O)CSCC(=O)O (centres undefined)	-12.7% (inactive)	–
O=C(c1cnccn1)N1CCC[C@@]2(CCN(Cc3ccncc3)C2)C1	–	15.8 µM (active)
Cc1cccc(CNc2ccnc(-c3ccccc3Cl)n2)c1	–	3.98 µM (active)
Cc1cc(=O)[nH]c(-n2[nH]c3c(c2=O)CCCC3)n1	-8.37% (inactive)	–
O=c1c(-c2cc(F)cc(F)c2)nc2cnc(N3CCOCC3)nc2n1C1CC1	5.06% (inactive)	–
COCCn1c(=O)c(-c2ccccc2)nc2cnc(Oc3ccc(OC)cc3)nc21	–	1 µM (active)
ON(CCc1ccncc1)Cc1ccccc1	–	1 µM (active)
Nc1ccccc1S(N)(=O)=O	3.31% [at 25.6 µM] (inactive)	–
Cc1c(NC(=O)CN2CCN(c3ccccc3)CC2)c(=O)n(-c2ccccc2)n1C	-14.6% (inactive)	–
NC([N-]/N=C/c1ccccn1)=[S]=[Fe].O=S(=O)(O)O	-4.8% [at 11.4 µM] (inactive)	–
O=C(C1CCN(S(=O)(=O)c2cccc3cccnc23)CC1)N1CCN(c2ccccn2)CC1	–	3.55 µM (active)
CC(C)(C)c1ccc(C(=O)NCCC(=O)NCc2ccco2)cc1	–	14.1 µM (active)
COc1cccc(-c2ccc3ncnc(NCc4cccs4)c3c2)c1	–	7.94 µM (active)

SMILES	activity, negative = inhibition	AC50
N=C(N)c1ccc(N=Nc2c(O)ccc3c2[nH]c2ccccc23)cc1	-6.87% [at 11.4 µM] (inactive)	–
Cc1ccc(S(=O)(=O)Nc2ccccc2C(=O)c2ccc(C)c(C)c2)cc1	-2.65% [at 11.4 µM] (inactive)	–
Clc1ccc(CSc2nccn2Cc2ccccc2)cc1	–	7.08 µM (active)
COc1ccc(CNc2ncnc3ccc(-c4ccc(N(C)C)cc4)cc23)c(OC)c1	–	3.98 µM (active)
CCN1CCN(c2nc3ccccc3nc2C(C#N)C(=O)OC2CCCCC2)CC1 (centres undefined)	–	10 µM (active)
COc1ccc2[nH]cc(CCNc3nc(-c4ccc(C(=O)N(C)C)cc4)nc4ccccc34)c2c1	–	2.51 µM (active)
Cc1ccc2nc(Cc3ccc(N)cc3)[nH]c2c1	–	1.78 µM (active)
COc1ccc2[nH]cc(CCNc3ncncc3-c3ccccc3C)c2c1	–	0.316 µM (active)
CC(C)(C)C(=O)NC(=C(Cl)Cl)P(=O)(O)O	10.5% (inactive)	–
COc1ccc2[nH]cc(CCNc3nc(-c4ccc(N(C)C)cc4)nc4ccccc34)c2c1	–	2.51 µM (active)
Fc1ccc(Nc2ncncc2-c2ccccc2C(F)(F)F)cc1	–	0.398 µM (active)
COc1ncc2nc(CCc3ccccc3)c(=O)n(CCc3ccccc3)c2n1	–	3.16 µM (active)
O=C(CCCCCn1c(=S)[nH]c2cc3c(cc2c1=O)OCO3)N1CCN(C2CCCCC2)CC1	–	1.12 µM (active)
Cc1sc(NC(=O)c2ccco2)c(C(c2ccncc2)N2CCOCC2)c1C (centres undefined)	–	3.16 µM (active)
O=C(CN1C(=O)NC2(CCCC2)C1=O)NCCC1=CCCCC1	-28.6% (inactive)	–
COc1ccc2c(c1)C(c1ccc([N+](=O)[O-])cc1)=NNC(c1ccco1)=N2	–	14.1 µM (active)
Cc1cc(C)cc(-n2c(C)cc(C=C(C#N)C#N)c2C)c1	4.93% (inactive)	–
C[C@H](O)[C@H](O)[C@@H]1CNc2nc(N)[nH]c(=O)c2N1	–	inactive
CCn1ccc(C(=O)NC2=C(C#N)CCC2)n1	-14.8% (inactive)	–
